Hits are enriched below; roughly 21% of the tested compounds scored in any of these assays.
TDP1 cell CPT: qHTS for Inhibitors of human tyrosyl-DNA phosphodiesterase 1 (TDP1): qHTS in cells in presence of CPT; chicken DT40 Tdp1-/-;hTDP1 cells + 20 nM CPT, ATP luminescence, 48 h; 420,000 tested, 12% active; Potency, µM (doses to about 46.2 µM), actives largely listed as inhibitors; AID 686979, 2013; note: nearly all actives have a fitted effect of over 55% in size
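Cell growth measured by CellTiter-Glo luminescence after a minimum 48 h, 37 C compound exposure with 20 nM CPT in Tdp1-knockout DT40 cells stably expressing hTDP1, seeded 400/well; qHTS titration format.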
IL1B secr inh: qHTS for Inhibitors of Inflammasome Signaling: IL-1-beta AlphaLISA Primary Screen | activity change, % at 57.5 µM | 360,000 tested, 4.7% active | THP-1 LPS/ATP IL-1B secretion, AlphaLISA, 16 h; stronger effect = lower value; in the data active = activity change below about -50%; inconclusive = mostly about -30% to -49%
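THP-1 cells pretreated 1 hr with compounds (up to 57.5 uM final), then stimulated with LPS (250 ng/mL final) plus ATP (1.25 mM final); secreted IL-1B measured by AlphaLISA after 16 hr, decreased signal indicating inhibition.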
ELG1 repair inh: qHTS screen for small molecules that inhibit ELG1-dependent DNA repair in human embryonic kidney (HEK293T) cells expressing luciferase-tagged ELG1; HEK293T ELG1-luciferase reporter, luminescence, 16 h; DNA damage induced by 5-fluorouridine; Potency, µM (series often up to 46.1 µM), hits mostly inhibitors; 330,000 tested, 2.3% active; AID 504467, 2011; note: nearly all actives have a fitted effect of over 55% in size
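Cells (2,000 per well) received 5-fluorouridine plus test compound or DMSO and were incubated 16 hr at 37 °C, 5% CO2. Luciferase activity was read by luminescence 30 min after ONE-Glo addition; signal suppression marked inhibition of damage-induced ELG1 function.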
RORgamma inh: qHTS for inhibitors of ROR gamma transcriptional activity. Nuclear receptor ROR-gamma (Mus musculus), P51450. Drosophila S2 Gal4-RORgamma UAS-luciferase reporter, 20 h. Potency, µM (highest dose often 53.6 µM), hits mostly inhibitors. 310,000 tested, 5.4% active; note: nearly all actives have a fitted effect of over 60% in size
Target sequence (P51450 whole entry, looked up, the tested form may be a part): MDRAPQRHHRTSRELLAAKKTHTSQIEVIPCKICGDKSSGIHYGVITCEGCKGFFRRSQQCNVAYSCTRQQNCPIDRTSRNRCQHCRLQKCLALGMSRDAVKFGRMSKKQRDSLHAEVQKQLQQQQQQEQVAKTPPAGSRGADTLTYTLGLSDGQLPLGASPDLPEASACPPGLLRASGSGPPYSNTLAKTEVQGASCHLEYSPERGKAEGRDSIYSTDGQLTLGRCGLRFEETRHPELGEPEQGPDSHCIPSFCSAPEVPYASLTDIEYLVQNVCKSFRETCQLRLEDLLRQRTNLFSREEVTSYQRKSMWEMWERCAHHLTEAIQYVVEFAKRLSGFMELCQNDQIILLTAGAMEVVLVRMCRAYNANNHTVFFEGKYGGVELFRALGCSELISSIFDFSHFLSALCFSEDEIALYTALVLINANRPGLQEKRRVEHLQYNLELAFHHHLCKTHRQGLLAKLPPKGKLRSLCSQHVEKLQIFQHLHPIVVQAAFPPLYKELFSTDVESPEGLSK
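Luminescence from a UAS-regulated Photinus luciferase reporter in stably transfected Drosophila Schneider cells is measured; decreased signal marks ROR gamma inhibition. Fusion expression is induced by 700 uM copper sulfate for 20 hr.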
Gal4-VP16 FLuc: VP16 counterscreen qHTS for inhibitors of ROR gamma transcriptional activity; Drosophila S2 Gal4-VP16 UAS-luciferase, luminescence, 20 h; Potency, µM (series often up to 53.6 µM), most hits filed as inhibitors; 310,000 tested, 3.5% active; AID 2546, 2010;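 note: Gal4-VP16 expression switched on by copper sulfate through the metallothionein promoter; nearly all actives have a fitted effect of over 50% in size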
TDP1 cell noCPT: qHTS for Inhibitors of human tyrosyl-DNA phosphodiesterase 1 (TDP1): qHTS in cells in absence of CPT; AID 686978, 2013; Potency, µM (doses to about 46.2 µM), actives largely listed as inhibitors; 420,000 tested, 15% active; DT40 Tdp1-/- hTDP1 cells, no CPT, ATP luminescence, 48 h; note: nearly all actives have a fitted effect of over 55% in size
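Growth kinetics read by CellTiter-Glo luminescence after ≥48 hr at 37 °C. Cells: DT40 Tdp1-/- stably carrying human TDP1, 400 per well, compound exposure in the absence of CPT (DMSO vehicle).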
Numbers stand for hits; – = inactive; ? = inconclusive; · = no result given. Unless noted, calls come from the whole dose curve; as a rule, active = well fitted curve in the direction sought with a large enough effect; inconclusive = small, poorly fitted or top-dose-only effect, or another doubt; inactive = no such curve, though single readings can be large; an effect the other way counts as inactive or inconclusive.

SMILES	TDP1 cell CPT	IL1B secr inh	ELG1 repair inh	RORgamma inh	Gal4-VP16 FLuc	TDP1 cell noCPT
COc1c(C)cc(C(O)c2ncc(-c3ccc(Cl)cc3)[nH]2)cc1C (stereo not drawn)	?	–	·	·	·	?
CS(=O)(=O)c1ccc(Nc2nc(C(N)Cc3ccc(C(F)(F)F)cc3)cs2)cc1 (stereo not drawn)	21µM	–	·	·	·	–
O=S(=O)(c1ccccc1)c1cnn(-c2ccccc2)c1-c1ccc(F)cc1	–	–	?	–	–	–
COc1cccc(S(=O)(=O)N(C)C[C@@H]2OCc3cn(nn3)CCCC(=O)N([C@H](C)CO)C[C@H]2C)c1	–	–	·	·	·	?
CCOC(=O)c1sc(NC(C)=O)cc1C	–	–	–	–	–	–
C=CCn1cc(CN2CCC(C(=O)Nc3cccc(-c4cccc(Cl)c4)c3)CC2)c(C)n1	16µM	–	–	–	–	16µM
COc1ccc(NS(=O)(=O)c2cc(C)ccc2C)cc1	21µM	–	?	–	–	16µM
COc1ccc(CNC(=O)[C@@H]2CC=C[C@@H]3CCN(Cc4ccc(Cl)c(Cl)c4)C(=O)[C@@H]32)cc1	23µM	–	·	·	·	11µM
Cc1ccc(C(=O)N2CCc3ccccc32)o1	–	–	?	?	–	3.3µM
CCCc1nc2c3ccccc3ccn2c1CC(C)(C)C	9.2µM	–	·	·	·	21µM
O=C(c1ccco1)N1CCC2(CC1)CCN(c1ccccc1)CC2	?	·	·	–	–	?
CCc1ccc(CN2CCC(n3nccc3NC(=O)c3ccccc3C)CC2)cc1	21µM	–	?	–	–	?
CC(=O)Nc1cccc(NC(=S)Nc2ccc(F)cc2F)c1	–	–	–	–	–	–
COc1ccc(C)cc1NC(=O)CCS(=O)(=O)c1cc2c3c(c1)CCN3C(=O)CC2	?	·	·	·	·	–
Cc1noc2ncnc(NCc3ccc(Cl)cc3)c12	13µM	·	·	·	·	16µM
COc1ccccc1S(=O)(=O)Cc1ccc(C(=O)N2CCN(c3cccc(Cl)c3)CC2)o1	6.51µM	–	11.6µM	–	–	5.8µM
Fc1ccccc1NC(=S)N/N=C/c1ccccc1Br	?	–	?	3.2µM	4.5µM	?
Cc1ccc(-n2c(=O)c3c(c4cc(C)ccc4n3C)n(CC(=O)c3ccc(Cl)cc3)c2=O)cc1	–	·	·	·	·	–
O=C1NC(Cc2ccccc2)c2nc3cc(F)ccc3c(=O)n2-c2ccc(Cl)cc21 (stereo not drawn)	·	·	–	·	·	·
CC(C)CC(=O)Nc1ccc(-c2cn3ccsc3n2)cc1	?	–	?	?	?	?
Cc1nc(SCC(=O)N2CCN(c3ccccn3)CC2)c(C#N)c(C)c1C	–	–	?	·	·	–
CC(=O)c1c(C(C)=O)c(C)n(-c2nc(-c3ccc(C)c(C)c3)c(C)s2)c1C	18µM	-67	?	?	?	23µM
